In the library only some 1.3% were active in any assay of this set; here they are far more common.
LYPLA1 counter = counter-screen for PME1 inhibitors: inhibitors of human LYPLA1; O75608; recombinant LYPLA1, FP-Rh probe fluorescence polarization; inhibition, % at 5.9 µM; hit rate 0.16% among 320,000; AID 2174;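 active = inhibition above the mean of all tested compounds plus 3 SD, set per campaign, cut at about 14% in these data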;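 note: inhibitors block serine hydrolase probe labeling of LYPLA1 so polarization falls; 0% = enzyme with DMSO and 100% = wells lacking LYPLA1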
EBNA-1 inh = blocks EBNA-1 binding to DNA | EBNA-1 DNA binding, fluorescence polarization | inhibition, % at 14.8 µM | hit rate 0.34% among 300,000; in the data active = inhibition above about 28%
LYPLA2 inh = blocks human lysophospholipase 2, a PME1 counter-screen. O95372. recombinant LYPLA2, FP-Rh probe fluorescence polarization. inhibition, % at 5.9 µM. hit rate 0.38% among 320,000;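 active = inhibition above the screen-wide mean plus 3 SD, limit set per campaign, cut at about 26% in these data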;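 note: 0% = LYPLA2 with DMSO and 100% = wells lacking LYPLA2 enzyme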
PREPL inh = human PREPL enzyme inhibition; Q4J6C6; inhibition, % at 5.96 µM; recombinant PREPL, fluorescence polarization activity-based probe; hit rate 0.68% among 320,000; in the data active = inhibition above about 43%;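 note: 0% = enzyme with DMSO and 100% = wells lacking enzyme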
ZTA DNA inh = counter-screen for EBNA-1 inhibitors: inhibitors of Epstein-Barr virus ZTA | ZTA-DNA binding, fluorescence polarization | inhibition, % at 11 µM | hit rate 0.15% among 320,000 | AID 2234; in the data active = inhibition above about 33%
Target sequence (P03206 whole entry, looked up): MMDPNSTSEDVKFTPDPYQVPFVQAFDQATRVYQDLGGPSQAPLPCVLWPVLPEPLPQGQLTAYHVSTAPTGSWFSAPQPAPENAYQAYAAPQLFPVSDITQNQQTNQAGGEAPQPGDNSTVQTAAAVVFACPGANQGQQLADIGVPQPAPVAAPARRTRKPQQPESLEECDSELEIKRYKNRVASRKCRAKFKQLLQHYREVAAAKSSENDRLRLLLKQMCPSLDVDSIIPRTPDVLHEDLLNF
Zta DNA confirm = confirmation of Epstein-Barr virus ZTA DNA binding inhibitors. Zta-ZRE DNA binding, fluorescence polarization. inhibition, % at 11.1 µM. hit rate 30% among 320. shares compounds with ZTA DNA inh;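 active = mean inhibition across triplicate runs above the hit threshold derived for the original primary screen, cut at about 33% in these data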;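 note: 0% = Zta with DMSO and 100% = wells lacking Zta protein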
EBNA1 counter = blocks EBNA-1 DNA binding in ZTA counter-screen; shares compounds with ZTA DNA inh; fluorescence polarization; inhibition, % at 14.8 µM; 320 tested, under 10 active; call rule not given here
* marks the source's active call; other numbers are inactive results.

How did C#CCOCCOCCOCCNc1nc(N2CCN(C(=O)CCCCCCCCCCNC(=O)[C@H](CCCCN)n3cc(C)nn3)CC2)nc(N2CCN(C(=O)CCCCCCCCCCNC(=O)[C@@H]([C@H](C)O)n3cc(C)nn3)CC2)n1 do in these assays?
LYPLA1 counter: -3; EBNA-1 inh: 12; LYPLA2 inh: 13; PREPL inh: 36; ZTA DNA inh: 40*; Zta DNA confirm: 3; EBNA1 counter: 2

How did COc1cccc(NC(=S)N2CCc3cc(OC)c(OC)cc3C2)c1 do in these assays?
LYPLA1 counter: -1; EBNA-1 inh: -5; LYPLA2 inh: -4; PREPL inh: 0; ZTA DNA inh: 48*; Zta DNA confirm: -8; EBNA1 counter: -2

How did CN(C)C(=O)CCCCCCCCC(=O)N(C)C do in these assays?
LYPLA1 counter: 0; EBNA-1 inh: 8; LYPLA2 inh: -2; PREPL inh: 0; ZTA DNA inh: 33*; Zta DNA confirm: 8; EBNA1 counter: 0

How did CCCn1c(N)c(C(=O)CSc2nc3ncc(Cl)cc3[nH]2)c(=O)[nH]c1=O do in these assays?
LYPLA1 counter: -2; LYPLA2 inh: 4; PREPL inh: 3; ZTA DNA inh: -2

What do the screens show for `COc1cc(C(=O)N2CCN(C(=O)c3ccccc3)CC2)cc(OC)c1OC`?
LYPLA1 counter: 0; EBNA-1 inh: 5; LYPLA2 inh: -5; PREPL inh: -2; ZTA DNA inh: 0

What do the screens show for `O=C(C1CCCN(Cc2ccc(Br)cc2)C1)N1CCCCC1` (stereo not drawn)?
LYPLA1 counter: 2; EBNA-1 inh: -5; LYPLA2 inh: 7; PREPL inh: 18; ZTA DNA inh: 10

Results for COc1ccc(C(=O)N(C)CCCC2CCCC2)cc1OC1CCN(C(C)C)CC1 ?
LYPLA1 counter: 0; EBNA-1 inh: 8; LYPLA2 inh: 5; PREPL inh: 9; ZTA DNA inh: 34*; Zta DNA confirm: -3; EBNA1 counter: -10

Results for Cc1cc(C)cc(N2CC(O)=C(c3nc4ccccc4c(=O)[nH]3)C2=N)c1 ?
LYPLA1 counter: -14; EBNA-1 inh: 0; LYPLA2 inh: -44; PREPL inh: 2; ZTA DNA inh: 2

What do the screens show for `CCn1c(=O)c(CCC(=O)NCC2CCCO2)c(C)c2c(C)nn(-c3ccc(C)cc3)c21` (stereo not drawn)?
LYPLA1 counter: -1; EBNA-1 inh: -7; LYPLA2 inh: 2; PREPL inh: 15; ZTA DNA inh: -27

What do the screens show for `COc1nc(NC(=O)c2ccc(F)cc2)nc(OC)c1-c1ccccc1`?
LYPLA1 counter: -3; EBNA-1 inh: 1; LYPLA2 inh: -5; PREPL inh: 15; ZTA DNA inh: -17

What do the screens show for `CN(C(=O)c1cccc(C#N)c1)c1nnc(C2CCCO2)s1` (stereo not drawn)?
LYPLA1 counter: 0; EBNA-1 inh: -2; LYPLA2 inh: 1; PREPL inh: -1; ZTA DNA inh: 110*; Zta DNA confirm: 4; EBNA1 counter: 1

What do the screens show for `C#CCOCCOCCOCCNc1nc(N2CCOCC2)nc(N2CCN(C(=O)[C@H](CCCCN)n3cc([C@@H](N)CO)nn3)CC2)n1`?
LYPLA1 counter: -4; EBNA-1 inh: 12; LYPLA2 inh: 1; PREPL inh: -3; ZTA DNA inh: 168*; Zta DNA confirm: -4; EBNA1 counter: -3

What do the screens show for `COc1cc(/C=C/C(=O)/C=C(O)/C=C/c2ccc(O)c(OC)c2)ccc1O`?
LYPLA1 counter: -4; LYPLA2 inh: 2; PREPL inh: 8; ZTA DNA inh: 34*; Zta DNA confirm: 14; EBNA1 counter: -8

What do the screens show for `Cc1ccc(-n2nc(C(=O)NCc3ccco3)c3c4ccccc4n(C)c3c2=O)cc1`?
LYPLA1 counter: -4; EBNA-1 inh: 15; LYPLA2 inh: -15; PREPL inh: 7; ZTA DNA inh: 45*; Zta DNA confirm: 1; EBNA1 counter: 22

How did Cc1ccnn1-c1ccc(C(=O)NCc2ccccc2CN2CCOCC2)cc1 do in these assays?
PREPL inh: 15

How did C#CCOCCOCCOCCNc1nc(N2CCN(C(=O)CCCCCCCCCCNC(=O)Cn3cc(CCCCCN)nn3)CC2)nc(N2CCN(C(=O)CCCCCCCCCCNC(=O)Cn3cc(C[C@@H](C)O)nn3)CC2)n1 do in these assays?
LYPLA1 counter: 1; EBNA-1 inh: 1; LYPLA2 inh: 12; PREPL inh: 41; ZTA DNA inh: 46*; Zta DNA confirm: 20; EBNA1 counter: 0
